# PLK1 PBD inh – inhibitors of human PLK1 polo-box domain binding | P53350 | Plk1 PBD binding of FITC phosphopeptide, fluorescence polarization | Potency, µM, for the others: max response, negative = inhibition, actives largely listed as inhibitors | actives 2.8% (n = 360,000) | AID 720504; note: potency is the fitted concentration of half-maximal effect; series mostly up to about 57 µM; % is set by controls: 0 for no effect and ±100 for the full control effect; nearly all actives have a fitted effect of over 65% in size
# JMJD2A Tudor – JMJD2A Tudor domain (human) inhibition; actives 4.4% (n = 390,000); AID 504339; Potency, µM (doses to about 114 µM), without a hit: top-dose activity change, negative = inhibition, most hits filed as inhibitors; O75164; AlphaScreen JMJD2A-Tudor / H3K4me3 peptide binding; note: potency is the fitted concentration of half-maximal effect; % is set by controls: 0 for no effect and ±100 for the full control effect; nearly all actives have a fitted effect of over 50% in size
# GCN5L2 inh – inhibitors of human GCN5L2 histone acetyltransferase; actives 0.21% (n = 390,000); Potency, µM (top dose mostly 58.9 µM), for inactives: at the top dose activity change, negative = inhibition, actives largely listed as inhibitors; GCN5L2 HAT assay, ThioGlo1 CoA-SH fluorescence; note: potency is the fitted concentration of half-maximal effect; % is set by controls: 0 for no effect and ±100 for the full control effect
#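 Fluorescence readout, Ex340nm/Em540nm: ThioGlo1 (50uM final) reacts with free CoA thiol released as 20nM GCN5L2 acetylates H3(1-25) peptide (75uM) using acetyl-CoA (70uM). Compound and enzyme sat 15 min beforehand; 20 min room-temperature reaction.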
# BAZ2B inh – BAZ2B (human) inhibition | actives 4.4% (n = 360,000) | Potency, µM (doses to about 114 µM), inactives show top-dose activity change, negative = inhibition, actives largely listed as inhibitors | AID 504333 | AlphaScreen BAZ2B-H3K14Ac peptide displacement | Q9UIF8; note: potency is the fitted concentration of half-maximal effect; % is set by controls: 0 for no effect and ±100 for the full control effect; nearly all actives have a fitted effect of over 60% in size
#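 Inhibition is scored as reduced AlphaScreen emission. The BAZ2B/b-H3(5-23)K14Ac complex (50 nM each) in PBS pH 7.4, 0.01% Tween-20 meets compound (up to 110 uM) for 30 min at RT before bead addition.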
# PI5P4Ka inh – inhibitors of human PI5P4K alpha; actives 1.2% (n = 330,000); P48426; max response, %; PI5P4Kalpha enzyme, ADP-Glo luminescence, 60 min; hits give low values; active = max response of -50% or lower; inconclusive = between -30% and -50%; inactive = -30% or higher; note: value at the top dose of about 77 µM; % is set by controls: 0 for no effect and ±100 for the full control effect
# Target sequence (P48426 whole entry, looked up): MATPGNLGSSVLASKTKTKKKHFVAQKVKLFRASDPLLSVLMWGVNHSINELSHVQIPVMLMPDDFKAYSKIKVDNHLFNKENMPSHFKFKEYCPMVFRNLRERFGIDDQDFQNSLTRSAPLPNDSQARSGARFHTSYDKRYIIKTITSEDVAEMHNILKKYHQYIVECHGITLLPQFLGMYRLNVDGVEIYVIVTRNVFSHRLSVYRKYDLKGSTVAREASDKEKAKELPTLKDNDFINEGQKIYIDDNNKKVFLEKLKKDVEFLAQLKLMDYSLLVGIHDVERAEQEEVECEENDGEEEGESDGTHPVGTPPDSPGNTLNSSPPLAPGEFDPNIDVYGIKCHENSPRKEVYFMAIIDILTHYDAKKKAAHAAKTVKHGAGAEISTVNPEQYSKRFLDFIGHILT
#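 PI5P4Kalpha ADP-Glo assay; 5 microM ATP final; 60 min RT reaction; HEPES pH 7.4/EGTA/CHAPS, 5% DMSO; controls lacking substrate or enzyme; luminescent end-point.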
# HP1b binding inh – HP1-beta chromodomain-methylated histone interaction inhibition. AlphaScreen HP1-beta / biotin-H3K9me3 peptide binding. P83916. Potency, µM (top dose mostly 114 µM), for the others: top-dose activity change, negative = inhibition, most hits filed as inhibitors. AID 540317. actives 0.56% (n = 390,000); note: potency is the fitted concentration of half-maximal effect; nearly all actives have a fitted effect of over 70% in size
# Target sequence (P83916 whole entry, looked up): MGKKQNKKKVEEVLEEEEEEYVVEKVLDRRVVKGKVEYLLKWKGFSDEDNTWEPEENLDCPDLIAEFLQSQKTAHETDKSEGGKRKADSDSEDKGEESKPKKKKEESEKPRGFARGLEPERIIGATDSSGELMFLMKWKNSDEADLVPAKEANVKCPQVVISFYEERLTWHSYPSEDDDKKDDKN
#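 Compound inhibition of the preformed complex between 50 nM HP1-beta and 50 nM biotinylated H3K9me3 peptide was read by AlphaScreen. Buffer was PBS pH 7.4 with 0.01% Tween-20. Incubations ran 30 min at room temperature, with 10 ug/mL donor/acceptor beads.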
# An asterisk follows results filed as active; ? = inconclusive; / = no result shown; ! = repeats disagree; [ ] = another dose, or the depositor's remark. Compounds with a hit are over-represented: about 7% of the library has one in this group of screens. Unless noted, calls come from the whole dose curve; as a rule, active = well fitted curve in the direction sought with a large enough effect; inconclusive = small, poorly fitted or top-dose-only effect, or another doubt; inactive = no such curve, though single readings can be large; an effect the other way counts as inactive or inconclusive.
SMILES,PLK1 PBD inh,JMJD2A Tudor,GCN5L2 inh,BAZ2B inh,PI5P4Ka inh,HP1b binding inh
O=C(CSc1ncn[nH]1)NNC(=O)c1ccccc1,6%,7.9µM*,-3%,5%,4,37%
COC(=O)c1sc(N2C(=O)C(O)=C(C(=O)c3ccc(C)o3)C2c2cccs2)nc1C (stereo not drawn),27µM*,?,-28%,-31%,-29,6%
Nc1ccc2nn(-c3ccccc3)nc2c1,21µM*,-21%,?,-16%,3,-25%
COC(=O)c1ccccc1NC(=O)Cn1c(=O)n(CCC(=O)NCc2ccc3c(c2)OCO3)c(=O)c2ccccc21,/,-14%,3%,3%,/,6%
O=C(O)c1ccc(/C=N/n2c(C3CCCCC3)n[nH]c2=S)cc1,-5%,3.5µM*,-11%,-14%,0,20%
CC1CCN(C(=O)CSc2nnc(CNC(=O)c3c(F)cccc3F)o2)CC1,2%,3%,0%,4%,0,35%
COc1ccc(CN=Cc2c(C(F)(F)F)[nH][nH]c2=O)cc1,27µM*,79µM*,0%,10%,-3,-1%
CCOc1ccc(/C=c2\sc3nc(-c4ccco4)nn3c2=O)cc1OCC,-26%,?,-2%,-4%,-18,-1%
CCn1c(C(C)NS(=O)(=O)c2ccc(Cl)cc2)n[nH]c1=S (stereo not drawn),-2%,20µM*,-27%,0%,2,25%
COc1ccc(CN2CCC(N(CCc3ccccc3)Cc3ccccc3)CC2)c(OC)c1,-6%,3.2µM*,-6%,40µM*,-8,?
CC1CCC(NC(=O)c2ccc(NC(=O)CC3SC(N4CCCC4)=NC3=O)cc2)CC1 (stereo not drawn),0%,-10%,-3%,11%,-7,32%
CCN(CC)CCC(c1ccc(N(C)C)cc1)c1c(O)cc(OC)cc1OC (stereo not drawn),4%,40µM*,-2%,50µM*,4,?
Cc1cccc(OCC(=O)OCC(=O)NCC2CCCO2)c1C (stereo not drawn),-2%,1%,-5%,3%,1,36%
CCCOc1ccc(C(=O)NNC(=S)NC(C)=O)cc1,-2%,28µM*,-25%,25%[57.1 µM],/,19%
CCOc1cc(/C=N/N=C2/NC(=O)C(CC(=O)O)S2)ccc1OCc1ccccc1Cl (stereo not drawn),?,?,-14%,50µM*,-20,14%
O=C(Nc1ccccc1C(=O)O)c1cccc(NS(=O)(=O)c2ccc(Br)cc2)c1,42µM*,-11%,-8%,-3%,?,23%
COc1ccccc1CCNC(=O)Cc1c(C)c2cc(Cl)c(O)cc2oc1=O,/,3%,32µM*,2%,/,58%
CCC(C)C(=O)OC1CC(O)C=C2C=CC(C)C(CCC(O)CC(O)CC(=O)O)C21 (stereo not drawn),/,/,5%,/,/,/
CC(C)NCC#CCOc1ccc(Cl)cc1,-9%,45µM*,2%,?,-3,24%
Cn1ncc([N+](=O)[O-])c1C(=O)Nc1ccc(-c2nc3ccccc3[nH]2)cc1,0%,-18%,-13%,-7%,/,12%
CCOc1cc(N2CCOCC2)c(OCC)cc1NC(=O)CN1CCc2ccccc2C1,0%,1.4µM*,-3%,20µM*,0,?
O=C(CSc1nc(-c2cccs2)nc2cc(=O)[nH]n12)Nc1ccccc1,/,-24%,8%,56µM*,/,32%
CCOC(=O)c1c(-c2ccc(OC)cc2)csc1NC(=O)C1CCCO1 (stereo not drawn),9.5µM*,-6%,-3%,4%,4,-11%
COc1ccc(OC)c(/C=C2\SC(=S)N(C(C(=O)O)c3ccccc3)C2=O)c1 (stereo not drawn),-29%,-28%,-28%,-33%,-5,6%
O=C(/C=C/c1ccc(Cl)cc1)NC(=S)Nc1ccc(C(=O)O)cc1,30µM*,22µM*,-7%,50µM*,-27,?
SMILES,PLK1 PBD inh,JMJD2A Tudor,GCN5L2 inh,BAZ2B inh,PI5P4Ka inh,HP1b binding inh
CC(C)CC(=O)Nc1nnc(S(=O)(=O)N(C)Cc2ccc(Cl)cc2)s1,/,9%,-1%,-10%,/,42%
N#Cc1c(C(F)(F)F)cc(-c2cccs2)nc1SCC(=O)Nc1ccc(Cl)cc1,/,-2%,-24%,6%,/,30%
COCCCn1c(SCC(=O)Nc2sc3c(c2C#N)CCCC3)nnc1-c1ccncc1,27µM*,-35%,-6%,-5%,?,-15%
CNC1(C)C2CCC(C2)C1(C)C (stereo not drawn),/,/,0%,/,/,/
O=C(CN1N=C(c2ccccc2)CCC1=O)NCc1cccs1,6%,-7%,-4%,-11%,-4,18%
Cc1onc(-c2ccccc2Cl)c1C(=O)N1CC(C)OC(C)C1 (stereo not drawn),30µM*,?,-2%,1%,/,-18%
COc1ccc(OC)c2sc(Cl)nc12,19µM*,4%,-5%,9%,-2,-4%
CC1Cc2ccccc2N1c1ncnc2c1nnn2Cc1ccccc1Cl (stereo not drawn),27µM*,10%[11.4 µM],2%,21%,0,1%
COc1cccc(CN(C)CC(=O)Nc2cc(S(=O)(=O)N3CCCC3)ccc2Cl)c1OC,-4%,-13%,-6%,9%,1,42%
Fc1ccc(-c2csc(=S)[nH]2)cc1,24µM*,22µM*,5%,50µM*,-51*,-25%
CCOC(=O)C1=C(N)OC2=C(C(=O)CC(C)(C)C2)C1c1cccnc1 (stereo not drawn),-4%,-10%,-1%,-25%,/,18%
COc1cccc(-c2cnc(C(O)c3cc(Cl)cc(Cl)c3)[nH]2)c1 (stereo not drawn),-10%,/,/,/,1,/
O=c1oc2ccccc2c(N2CCCCC2)c1CN1CCCC1,-8%,4%,-1%,6%,/,23%
Cc1ccc(S(=O)(=O)N2CCN(c3nc(-c4ccc(CN5CCNCC5)s4)nc4ccccc34)CC2)cc1,/,?,/,/,/,-20%
O=C(NC1CC1)c1ccc(S(=O)(=O)NC2CCCCCC2)cc1,0%,-7%,-5%,7%,/,10%
CN1CCc2c(n(CC(O)CNCc3ccccc3)c3ccccc23)C1=O (stereo not drawn),0%,-10%,-2%,-26%,2,35%
CC12CCC(c3c1nc1ccccc1[n+]3[O-])C2(C)C (stereo not drawn),19µM*,45µM*,-3%,4%,-20,5%
